Measurements: the supplement of paper PMC4466140

How the values were obtained:
Assay in all cases: SPOT peptide array binding signal intensity (averaged, normalized) (arbitrary units (background-subtracted, floor 0; scale differs between SH3 domains)); higher = stronger binding of the SH3 domain to the peptide
[1] = molecular target: CaNbp2
In short: (§1)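 To measure binding, SH3 domains from four yeast species were fused to GST, expressed in E. coli BL21(DE3) and purified on glutathione Sepharose. Each domain was incubated at 10 μg/ml overnight at 4°C on cellulose membranes with synthetic 15-mer peptides whose cysteines were replaced by serines. Anti-GST antibody, an HRP anti-mouse secondary and luminol were used for detection, and images were quantified with Genespotter. Reported binding signal is normalized, background-subtracted spot intensity averaged over replicates, in arbitrary units that differ between domains.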

[2] = molecular target: CaRvs167
In short: as §1

[3] = molecular target: CaRvs167-3
In short: as §1

[4] = molecular target: CaSho1
In short: as §1

[5] = molecular target: CaSla1-D1-D2
In short: as §1

[6] = molecular target: CaSla1-D3
In short: as §1

[7] = molecular target: ScAbp1
In short: as §1

[8] = molecular target: ScBbc1
In short: as §1

[9] = molecular target: ScBem1-D1
In short: as §1

[10] = molecular target: ScBzz1-D1
In short: as §1

[11] = molecular target: ScBzz1-D2
In short: as §1

[12] = molecular target: ScCyk3
In short: as §1

[13] = molecular target: ScFus1
In short: as §1

[14] = molecular target: ScHof1
In short: as §1

[15] = molecular target: ScHse1
In short: as §1

[16] = molecular target: ScLsb1
In short: as §1

[17] = molecular target: ScLsb2
In short: as §1

[18] = molecular target: ScLsb3
In short: as §1

[19] = molecular target: ScLsb4
In short: as §1

[20] = molecular target: ScMyo3
In short: as §1

[21] = molecular target: ScMyo5
In short: as §1

[22] = molecular target: ScNbp2
In short: as §1

[23] = molecular target: ScPex13
In short: as §1

[24] = molecular target: ScRvs167
In short: as §1

[25] = molecular target: ScSho1
In short: as §1

[26] = molecular target: ScSla1-D1-D2
In short: as §1

[27] = molecular target: ScSla1-D3
In short: as §1

[28] = molecular target: SpAbp1-D1
In short: as §1

[29] = molecular target: SpBbc1
In short: as §1

[30] = molecular target: SpBzz1-D1
In short: as §1

[31] = molecular target: SpBzz1-D2
In short: as §1

[32] = molecular target: SpCyk3
In short: as §1

[33] = molecular target: SpHof1
In short: as §1

[34] = molecular target: SpHof1-2
In short: as §1

[35] = molecular target: SpHof1-3
In short: as §1

[36] = molecular target: SpHse1
In short: as §1

[37] = molecular target: SpLsb1
In short: as §1

[38] = molecular target: SpLsb4
In short: as §1

[39] = molecular target: SpMyo1
In short: as §1

[40] = molecular target: SpNbp2
In short: as §1

[41] = molecular target: SpPex13
In short: as §1

[42] = molecular target: SpRvs167
In short: as §1

[43] = molecular target: SpSla1-D1-D2
In short: as §1

[44] = molecular target: SpSla1-D3
In short: as §1

[45] = molecular target: AgAbp1
In short: as §1

[46] = molecular target: AgBbc1
In short: as §1

[47] = molecular target: AgBem1-D1
In short: as §1

[48] = molecular target: AgBzz1-D1
In short: as §1

[49] = molecular target: AgBzz1-D2
In short: as §1

[50] = molecular target: AgCyk3
In short: as §1

[51] = molecular target: AgFus1
In short: as §1

[52] = molecular target: AgHof1
In short: as §1

[53] = molecular target: AgHse1
In short: as §1

[54] = molecular target: AgLsb1
In short: as §1

[55] = molecular target: AgLsb4
In short: as §1

[56] = molecular target: AgMyo5
In short: as §1

[57] = molecular target: AgNbp2
In short: as §1

[58] = molecular target: AgRvs167
In short: as §1

[59] = molecular target: AgSho1
In short: as §1

[60] = molecular target: AgSla1-D1-D2
In short: as §1

[61] = molecular target: AgSla1-D3
In short: as §1

[62] = molecular target: CaAbp1-D1
In short: as §1

[63] = molecular target: CaAbp1-D2
In short: as §1

[64] = molecular target: CaBbc1
In short: as §1

[65] = molecular target: CaBem1-D1
In short: as §1

[66] = molecular target: CaBzz1-D1
In short: as §1

[67] = molecular target: CaBzz1-D2
In short: as §1

[68] = molecular target: CaCyk3
In short: as §1

[69] = molecular target: CaFus1
In short: as §1

[70] = molecular target: CaHof1
In short: as §1

[71] = molecular target: CaHse1
In short: as §1

[72] = molecular target: CaLsb1
In short: as §1

[73] = molecular target: CaLsb4
In short: as §1

[74] = molecular target: CaMyo5
In short: as §1

In the case of ISRRRLPVIMHRLKM, the “SPOT peptide array binding signal intensity” value [1] is reported as 812, the “SPOT peptide array binding signal intensity” value [2] is reported as 42.3 and the “SPOT peptide array binding signal intensity” value [3] is reported as 153. The “SPOT peptide array binding signal intensity” value [4] was 738, the “SPOT peptide array binding signal intensity” value [5] was 386 and the “SPOT peptide array binding signal intensity” value [6] was 99.8. For the same binder, the “SPOT peptide array binding signal intensity” value [7] was 150, the “SPOT peptide array binding signal intensity” value [8] was 10.5 and the “SPOT peptide array binding signal intensity” value [9] was 23. The “SPOT peptide array binding signal intensity” value [10] was 8.5, the “SPOT peptide array binding signal intensity” value [11] was 9 and the “SPOT peptide array binding signal intensity” value [12] was 49. The “SPOT peptide array binding signal intensity” value [13] was 516, the “SPOT peptide array binding signal intensity” value [14] was 1 and the “SPOT peptide array binding signal intensity” value [15] was 1390. For the same binder, the “SPOT peptide array binding signal intensity” value [16] was 32.5, the “SPOT peptide array binding signal intensity” value [17] was 2 and the “SPOT peptide array binding signal intensity” value [18] was 1300. For the same binder, the “SPOT peptide array binding signal intensity” value [19] was 42, the “SPOT peptide array binding signal intensity” value [20] was at most 0 and the “SPOT peptide array binding signal intensity” value [21] was at most 0. For the same binder, the “SPOT peptide array binding signal intensity” value [22] was 485, the “SPOT peptide array binding signal intensity” value [23] was 18 and the “SPOT peptide array binding signal intensity” value [24] was 216. The “SPOT peptide array binding signal intensity” value [25] was 1520, the “SPOT peptide array binding signal intensity” value [26] was 222 and the “SPOT peptide array binding signal intensity” value [27] was 70.5. For the same binder, the “SPOT peptide array binding signal intensity” value [28] was 714, the “SPOT peptide array binding signal intensity” value [29] was 0.5 and the “SPOT peptide array binding signal intensity” value [30] was 124. The “SPOT peptide array binding signal intensity” value [31] was 0.5, the “SPOT peptide array binding signal intensity” value [32] was 16 and the “SPOT peptide array binding signal intensity” value [33] was 285. The “SPOT peptide array binding signal intensity” value [34] was 101, the “SPOT peptide array binding signal intensity” value [35] was 618 and the “SPOT peptide array binding signal intensity” value [36] was 690. The “SPOT peptide array binding signal intensity” value [37] was 1.5, the “SPOT peptide array binding signal intensity” value [38] was 484 and the “SPOT peptide array binding signal intensity” value [39] was 2.5. For the same binder, the “SPOT peptide array binding signal intensity” value [40] was 437, the “SPOT peptide array binding signal intensity” value [41] was 22 and the “SPOT peptide array binding signal intensity” value [42] was 159. For the same binder, the “SPOT peptide array binding signal intensity” value [43] was 14 and the “SPOT peptide array binding signal intensity” value [44] was 18.5.

With NPNRRAPRRPLSTQH the “SPOT peptide array binding signal intensity” value [45] was 134, the “SPOT peptide array binding signal intensity” value [46] was 248 and the “SPOT peptide array binding signal intensity” value [47] was 136. The “SPOT peptide array binding signal intensity” value [48] was 18.5, the “SPOT peptide array binding signal intensity” value [49] was 96 and the “SPOT peptide array binding signal intensity” value [50] was 1. For the same binder, the “SPOT peptide array binding signal intensity” value [51] was 492, the “SPOT peptide array binding signal intensity” value [52] was 37.8 and the “SPOT peptide array binding signal intensity” value [53] was 1700. The “SPOT peptide array binding signal intensity” value [54] was 9.75, the “SPOT peptide array binding signal intensity” value [55] was 110 and the “SPOT peptide array binding signal intensity” value [56] was 1.5. The “SPOT peptide array binding signal intensity” value [57] was 1950, the “SPOT peptide array binding signal intensity” value [58] was at most 0 and the “SPOT peptide array binding signal intensity” value [59] was 100. The “SPOT peptide array binding signal intensity” value [60] was 484, the “SPOT peptide array binding signal intensity” value [61] was 18 and the “SPOT peptide array binding signal intensity” value [62] was 660. For the same binder, the “SPOT peptide array binding signal intensity” value [63] was 806, the “SPOT peptide array binding signal intensity” value [64] was 1050 and the “SPOT peptide array binding signal intensity” value [65] was 184. For the same binder, the “SPOT peptide array binding signal intensity” value [66] was 90, the “SPOT peptide array binding signal intensity” value [67] was 104 and the “SPOT peptide array binding signal intensity” value [68] was 189. The “SPOT peptide array binding signal intensity” value [69] was 374, the “SPOT peptide array binding signal intensity” value [70] was at most 0 and the “SPOT peptide array binding signal intensity” value [71] was 108. For the same binder, the “SPOT peptide array binding signal intensity” value [72] was at most 0, the “SPOT peptide array binding signal intensity” value [73] was 330 and the “SPOT peptide array binding signal intensity” value [74] was 1.5. For the same binder, the “SPOT peptide array binding signal intensity” value [1] was 4120, the “SPOT peptide array binding signal intensity” value [2] was 19 and the “SPOT peptide array binding signal intensity” value [3] was 66. For the same binder, the “SPOT peptide array binding signal intensity” value [4] was 562, the “SPOT peptide array binding signal intensity” value [5] was 622 and the “SPOT peptide array binding signal intensity” value [6] was 12.2. The “SPOT peptide array binding signal intensity” value [7] was 154, the “SPOT peptide array binding signal intensity” value [8] was 185 and the “SPOT peptide array binding signal intensity” value [9] was 28.5. For the same binder, the “SPOT peptide array binding signal intensity” value [10] was 30.5, the “SPOT peptide array binding signal intensity” value [11] was 8 and the “SPOT peptide array binding signal intensity” value [12] was 109. For the same binder, the “SPOT peptide array binding signal intensity” value [13] was 402, the “SPOT peptide array binding signal intensity” value [14] was 1.25 and the “SPOT peptide array binding signal intensity” value [15] was 2480. For the same binder, the “SPOT peptide array binding signal intensity” value [16] was 65, the “SPOT peptide array binding signal intensity” value [17] was 12 and the “SPOT peptide array binding signal intensity” value [18] was 1470. For the same binder, the “SPOT peptide array binding signal intensity” value [19] was 35, the “SPOT peptide array binding signal intensity” value [20] was 20 and the “SPOT peptide array binding signal intensity” value [21] was 8.75. For the same binder, the “SPOT peptide array binding signal intensity” value [22] was 4200, the “SPOT peptide array binding signal intensity” value [23] was 23.5 and the “SPOT peptide array binding signal intensity” value [24] was 46.5. For the same binder, the “SPOT peptide array binding signal intensity” value [25] was 984, the “SPOT peptide array binding signal intensity” value [26] was 1340 and the “SPOT peptide array binding signal intensity” value [27] was 7. The “SPOT peptide array binding signal intensity” value [28] was 313, the “SPOT peptide array binding signal intensity” value [29] was 50.5 and the “SPOT peptide array binding signal intensity” value [30] was 352. The “SPOT peptide array binding signal intensity” value [31] was 32.2, the “SPOT peptide array binding signal intensity” value [32] was 1 and the “SPOT peptide array binding signal intensity” value [33] was 342. For the same binder, the “SPOT peptide array binding signal intensity” value [34] was 8.5, the “SPOT peptide array binding signal intensity” value [35] was 166 and the “SPOT peptide array binding signal intensity” value [36] was 1390. The “SPOT peptide array binding signal intensity” value [37] was 11, the “SPOT peptide array binding signal intensity” value [38] was 906 and the “SPOT peptide array binding signal intensity” value [39] was 84.5. For the same binder, the “SPOT peptide array binding signal intensity” value [40] was 498, the “SPOT peptide array binding signal intensity” value [41] was 48.5 and the “SPOT peptide array binding signal intensity” value [42] was 17. The “SPOT peptide array binding signal intensity” value [43] was 1 and the “SPOT peptide array binding signal intensity” value [44] was 32.
